ALDH1A1 inh = ALDH1A1 (human) enzyme inhibition; Purified ALDH1A1, NADH fluorescence, propionaldehyde substrate; Potency, µM (series often up to 75.3 µM), without a hit: top-dose activity, negative = inhibition, actives largely listed as inhibitors; 220,000 tested, 7.3% active; AID 1030; active means well fitted inhibition curve with a large enough effect, not every such curve was filed as active; inconclusive means small, poorly fitted or top-dose-only effect, or another doubt; inactive means no such curve, though single readings can be large or run the other way;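 further: potency means the concentration at half of the fitted maximal effect; plate controls were no enzyme wells and a reference inhibitor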
PNC inhibitor = inhibitors of perinucleolar compartment assembly; PC3M PTB-GFP, PNC prevalence imaging, 16 h; hits give low values; 140,000 tested, 3.1% active; AID 2417; activity change (PNC), negative = inhibition, % at 10 µM;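 active means readout at or below -70, meaning at least 70% loss of cells showing the perinucleolar compartment, a nuclear body marking cancer cells; inconclusive means readout between -30 and a set limit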;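 further: plate controls were DMSO wells for no effect and camptothecin positive control wells for full effect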
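Read-out is percentage of cells bearing a perinucleolar compartment, from automated 20x imaging of fixed, Hoechst-stained PC3M PTB-GFP cells. Cells were seeded 4 h, then exposed 16 h to compound (23 nl of library stock) in duplicate plates.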
IMPase inh = cell-permeable inhibitors of inositol monophosphatase (IMPase); 120,000 tested, under 10 active; CHO-M1 cells, IP1 accumulation, HTRF TR-FRET ratio; AID 901; P97697; inhibition (IP1 accumulation), % at 46.1 µM; active means well fitted curve in the direction sought with a large enough effect in the signal ratio, not every such curve was filed as active; inconclusive means small, poorly fitted or top-dose-only effect, or a change in a side signal; inactive means no such curve, though single readings can be large or run the other way; the % refers to the signal ratio;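 further: cells stimulated with carbachol in lithium chloride buffer; plate controls were DMSO basal wells for no effect and reference inhibitor wells for full effect; higher means more IMPase inhibition seen as more IP1 and lower FRET ratio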
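CHO-M1 cells (CHO stably expressing M1 receptor), compound up to 46 uM final, stimulated with carbachol (50 uM as added) in buffer with 50mM LiCl, pH 7.4, 30 min at 37C. Cytosolic IP1 read by TR-FRET; AC50 from Hill fits.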
IMPase Li cell = cell-permeable IMPase inhibitors with lithium potentiation; Potency, µM (titrated, usually from 59.4 µM), for inactives: at the highest dose activity, negative = IMPase inhibition, hits mostly inhibitors; CHO-M1 cells, IP1 TR-FRET (IP-One), carbachol + lithium; 210,000 tested, 0.35% active; AID 1457;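 further: IP1 builds up when IMPase is blocked and the TR-FRET signal falls; potency means the concentration at half of the fitted maximal effect; plate controls were basal vehicle for no effect and high inhibitor control for full effect; nearly all actives have a fitted effect of over 50% in size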
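IP1 accumulation measured by competitive TR-FRET in lysed CHO-M1 cells after 30 min compound exposure at 37C, with a small lithium addition to potentiate weak responses. Hill-equation AC50 from ratio and donor-channel data.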
HPGD block = inhibitors of human 15-hydroxyprostaglandin dehydrogenase (HPGD); P15428; purified HPGD, NADH fluorescence kinetic, PGE2 substrate; Potency, µM, without a hit: top-dose activity change, negative = inhibition, hits mostly inhibitors; 150,000 tested, 4.3% active; active means well fitted inhibition curve with a large enough effect, not every such curve was filed as active; inconclusive means small, poorly fitted or top-dose-only effect, or another doubt; inactive means no such curve, though single readings can be large or run the other way; further: potency means the concentration at half of the fitted maximal effect
Target sequence (P15428 whole entry, looked up): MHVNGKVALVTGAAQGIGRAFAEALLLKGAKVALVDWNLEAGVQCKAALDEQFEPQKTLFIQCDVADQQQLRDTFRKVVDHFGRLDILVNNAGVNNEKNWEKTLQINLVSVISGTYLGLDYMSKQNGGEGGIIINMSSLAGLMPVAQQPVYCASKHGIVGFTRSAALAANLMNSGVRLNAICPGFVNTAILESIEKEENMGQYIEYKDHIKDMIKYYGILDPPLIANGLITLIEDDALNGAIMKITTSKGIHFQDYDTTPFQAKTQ
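NADH formation kinetics: reaction with 30 uM PGE2 and 1 mM NAD+ (final), 20 nM enzyme, Tris-HCl pH 8 with Tween 20, after 15 min compound preincubation at room temperature. Fluorescence change, last versus first of five reads.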
NPSR antagonist = blocks cAMP signaling of the human neuropeptide S receptor. CHO-NPSR cells, cAMP TR-FRET, antagonist mode. Potency, µM (titrated, usually from 38.3 µM), for the others: top-dose activity change, negative = inhibition, usual class: inhibitors. Q6W5P4. 220,000 tested, 1% active. AID 1461; further: potency means the concentration at half of the fitted maximal effect; nearly all actives have a fitted effect of over 50% in size
Target sequence (Q6W5P4 whole entry, looked up): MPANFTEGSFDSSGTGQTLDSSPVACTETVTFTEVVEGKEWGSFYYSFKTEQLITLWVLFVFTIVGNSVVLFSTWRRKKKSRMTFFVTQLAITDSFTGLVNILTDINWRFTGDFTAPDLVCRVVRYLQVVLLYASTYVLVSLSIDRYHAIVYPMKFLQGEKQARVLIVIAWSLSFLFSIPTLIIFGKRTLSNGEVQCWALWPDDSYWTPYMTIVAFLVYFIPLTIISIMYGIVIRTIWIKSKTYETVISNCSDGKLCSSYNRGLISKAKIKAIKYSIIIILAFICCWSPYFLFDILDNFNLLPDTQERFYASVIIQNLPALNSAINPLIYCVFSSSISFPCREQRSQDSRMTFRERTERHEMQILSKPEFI
* hit, by the source's call; ? = inconclusive; · = no result given; [ ] = remark or other dose. This is a sample that favours compounds with a hit; in the whole collection about 11% have one here. Unless noted, the call rests on the fitted dose curve; in most records, active means well fitted curve in the direction sought with a large enough effect; inconclusive means small, poorly fitted or top-dose-only effect, or another doubt; inactive means no such curve, though single readings can be large; an effect the other way counts as inactive or inconclusive. Unless noted, on the % scale 0 is the no-effect control and ±100 the full control effect.

SMILES	ALDH1A1 inh	PNC inhibitor	IMPase inh	IMPase Li cell	HPGD block	NPSR antagonist
c1ccc(-c2nc3c(ccc4ccccc43)[nH]2)nc1	?	-28	-7	-3%	?	?
COc1c(Br)cc(Br)cc1/C=N/n1c(C)nnc1C	9%	-13	3	-3%[38.3 µM]	-1%	-19%[46.1 µM]
COC(=O)C1CCN(c2cc(Cl)nc(N)n2)CC1	13%	·	·	0%	·	13%
O=C(O)CC(C(=O)O)N1C(=O)/C(=C/c2ccc(-c3nc4ccccc4s3)o2)SC1=S (stereo not given)	10µM*	?	9	6%	25µM*	-3%[46.1 µM]
COc1cc(/C=C2\SC(=S)N(Nc3ccccc3)C2=O)cc(OC)c1OC	7.1µM*	-3	16	25%[38.3 µM]	-17%	?
CCN(CC)C(=O)c1ccc(S(=O)(=O)N2CCC(c3nc4ccccc4s3)CC2)cc1	-5%	-100*	-11	13%	-21%	-7%[46.1 µM]
Oc1ccccc1OCc1nc2ccccc2s1	-12%	15	1	34%[38.3 µM]	13µM*	-5%[46.1 µM]
Cc1ccc(OCCc2csc(N)n2)cc1	8%	·	·	-2%	·	42%
O=C(CC1C(=O)OCC2CCCCN21)Nc1ccccc1C(F)(F)F (stereo not given)	?	·	·	-5%	·	21%
C#Cc1ccc([C@@H]2C=C(C(=O)OCC=C)O[C@H](OCCCCO)C2)cc1	16µM*	·	·	-5%	·	16%
CC1=C(C#N)C(NC(=O)C2CCCCC2)(C(F)(F)F)C(=O)N1 (stereo not given)	9%	25	-1	5%[38.3 µM]	-6%	-6%[46.1 µM]
Clc1ccc(OCc2nc(-c3ccc(-n4cccc4)cc3)no2)cc1	·	·	-1	·	·	·
Cc1ccc(S(=O)(=O)CC(=O)c2cc(C)c(O)c(C)c2)cc1	1.8µM*	·	·	9%	·	-5%
CC(C)C(CC(=O)NCc1ccco1)c1ccco1 (stereo not given)	?	35	0	11%	14µM*	-3%[46.1 µM]
CC(=O)c1ccc(NC(=S)Nc2ccc(N3CCOCC3)cc2)cc1	22µM*	·	·	0%	·	-10%
COC(=O)c1ccc(C)c(NS(=O)(=O)c2ccc3c(c2)OCCO3)c1	7.9µM*	-112*	-2	20%[38.3 µM]	-1%	23%[46.1 µM]
O=C(CSc1nnc2scc(-c3ccccc3)n12)Nc1ccc(Cl)cc1	·	·	9	·	·	·
COc1ccc(NC(=O)/C(=C\c2cc(OC)c(OC)cc2[N+](=O)[O-])NC(=O)c2ccccc2)cc1	-6%	20	4	-8%[38.3 µM]	32µM*	?
O=C(Nc1nc2nccc(-c3ccccc3)n2n1)c1ccccc1	·	·	·	·	·	5%[7.67 µM]
CC(C)c1cc(C(N)=O)c(NC(=O)c2cccc(COc3ccc(Cl)cc3)c2)s1	?	16	?	47%[38.3 µM]	?	10µM*
c1ccc(-c2cc(-c3ccccc3)n3ncnc3n2)cc1	?	·	·	-1%	·	-28%
CCOc1ccc(NC(=O)NCc2ccco2)cc1	6%	·	·	3%	·	-6%
CNC(=O)c1cn(-c2ccc(Cl)cc2)c(=O)c2ccccc12	3%	·	·	4%	·	-2%
COC(=O)c1cc(=O)n(CCc2ccccc2)c(=Nc2ccc(F)cc2)s1	0%	-83*	16	40%[38.3 µM]	-9%	10µM*
CCOC(=O)/C(C#N)=N/Nc1c(C)n(C)n(-c2ccccc2)c1=O	7.9µM*	·	·	39%	·	-30%
SMILES	ALDH1A1 inh	PNC inhibitor	IMPase inh	IMPase Li cell	HPGD block	NPSR antagonist
CC1=C(C(=O)OC(C)C)C(c2c[nH]c3ccccc23)n2ncnc2N1 (stereo not given)	15%	-106*	-3	-2%[38.3 µM]	4%	-9%[46.1 µM]
O=C(NCc1ccccc1)C1=C[C@@H](c2ccccc2)C[C@@H](OCc2ccc(CO)cc2)O1	32µM*	·	·	-5%	·	?
CC1=NN(Cc2ccccc2)C(=O)C1C(c1ccc(Cl)cc1)C(C#N)C#N (stereo not given)	25µM*	-14	·	3%	28µM*	-10%
Cc1onc(-c2ccccc2Cl)c1C(=O)Nc1ccc(-c2nnc3n2CCCCC3)cc1	-6%	?	9	9%[38.3 µM]	16µM*	5%[46.1 µM]
O=C(Nc1cccnc1)c1cc(-c2ccc(F)cc2)on1	2%	·	·	-2%	·	15%
COc1ccc(-c2nnc(SCc3csc(N)n3)n2C)cc1	-7%	10	6	·	·	10%[46.1 µM]
CCOC(=O)c1ccc(Oc2nc(OC)nc(N(C)C)n2)cc1	24%	-93*	1	7%	-15%	1%
COc1ccc2nc(Cl)cc(Cl)c2c1	·	·	·	·	·	0%
O=[N+]([O-])c1ccc(N2CCCCC2)cc1SCCO	?	·	·	0%	·	-16%
Cc1ccccc1-c1nc(CN(C)C(C)c2ccon2)c(C)o1 (stereo not given)	2%	·	·	8%	·	14%
Brc1ccc(C2=CSC3=NCCN23)cc1	2%	·	·	8%	·	-9%
COc1ccc(C2CC(=O)Oc3c(C(CCN4CCN(c5ccccc5)CC4)c4ccc(N(C)C)cc4)c(OC)cc(OC)c32)cc1 (stereo not given)	·	·	·	·	·	9%
c1ccc(CSc2ncnc3c2cnn3Cc2ccccc2)cc1	?	-112*	11	26%[38.3 µM]	?	-20%[46.1 µM]
COC(=O)c1cc(Cl)c(NC(=O)/C=C/c2ccc(OC)cc2)cc1OC	?	-113*	·	-2%	?	-6%
NS(=O)(=O)c1ccc(CNS(=O)(=O)c2cc(Cl)ccc2Cl)cc1	·	·	·	·	·	8%
O=C(COc1ccc(/C=N/NC(=O)c2cc3ccccc3o2)cc1Cl)Nc1ccccc1	?	-119*	-4	2%	?	4µM*
O=c1[nH]c(/C=C/c2cccnc2)c([N+](=O)[O-])c(=O)[nH]1	7%	·	·	-1%	·	19%
COc1ccccc1OCc1ccc(C(=O)N2CCOCC2)o1	25µM*	3	·	-3%	-7%	5%
COc1ccc(N=C2CCCN2CC(N)=O)cc1	-2%	-3	1	-21%[38.3 µM]	2%	-26%[46.1 µM]
COc1ccc2cc(CN(Cc3cccnc3)Cc3nnnn3Cc3ccccc3)c(=O)[nH]c2c1	8.9µM*	-18	?	1%[38.3 µM]	-3%	?
Cc1cccc(-n2c(-c3ccncc3)n[nH]c2=S)c1C	?	·	·	3%	·	-11%
COCCOCC(O)CN1CCN(c2ccc(C)cc2)CC1 (stereo not given)	11µM*	1	11	8%[38.3 µM]	-3%	5%[46.1 µM]
